Experimental data taken from PubChem BioAssay (NCATS).
Results filed as inconclusive are left out. Values without a mark were called inactive. Calls of active or inactive are those of the source. The call rests on the fitted dose curve; in most records, active means well fitted cell-killing curve with a large enough effect; inconclusive means small, poorly fitted or top-dose-only effect, or effect the other way; inactive means flat fitted curve, though single readings scatter.

Test: qHTS assay for cell viability of HEK293 cells (AID 743288); further: nearly all actives have a fitted effect of over 50% in size
Conditions: ATP luminescence (CellTiter-Glo), 18 h; max response: stronger effect = lower value
Method in brief: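 Luminescent ATP quantitation served as the viability read-out. Cells (parental HEK293, 2,000/well) received compounds after at least 5 h at 37 C and were exposed for 18 h before a 30 min room-temperature reagent step.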
On the % scale 0 is the no-effect control and ±100 the full control effect.

Row | Compound | max response
1 | CC(=O)[C@@]1(O)CC[C@H]2[C@@H]3CCC4=CC(=O)CC[C@]4(C)[C@H]3CC[C@@]21C | -17.3%
2 | Cc1ccc(S(=O)(=O)NC(=O)NN2CCCCCC2)cc1 | -0.908%
3 | CN=C(NC#N)NCCSCc1nc[nH]c1C | -3.45%
4 | O=c1[nH]c(=O)n([C@H]2C[C@H](O)[C@@H](CO)O2)cc1Br | -7.4%

Test: qHTS assay for cell viability of the p53RE-bla HCT-116 cell line (AID 743292); further: nearly all actives have a fitted effect of over 55% in size
Conditions: p53RE-bla HCT-116 viability, ATP luminescence, 16 h; series mostly up to 95 µM
Method in brief: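 In this qHTS counter-screen, metabolically competent p53RE-bla HCT-116 cells were counted via their ATP content. Compounds were applied for 16 h at 37 C and luciferase-coupled luminescence was measured.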

Row | Compound | outcome
5 | CC(=O)[C@@]1(O)CC[C@H]2[C@@H]3CCC4=CC(=O)CC[C@]4(C)[C@H]3CC[C@@]21C | inactive
6 | Cc1ccc(S(=O)(=O)NC(=O)NN2CCCCCC2)cc1 | inactive
7 | CN=C(NC#N)NCCSCc1nc[nH]c1C | inactive
8 | O=c1[nH]c(=O)n([C@H]2C[C@H](O)[C@@H](CO)O2)cc1Br | inactive
